This is one part of a sample in which hits are shown more often than they occur.
APE1 inh: blocks human APE1 abasic DNA cleavage; P27695; recombinant APE1, TAMRA/BHQ-2 abasic DNA cleavage fluorescence; Potency, µM (titrated, usually from 65.8 µM), actives largely listed as inhibitors; 350,000 tested, 0.35% active; AID 2517; note: nearly all actives have a fitted effect of over 55% in size
Target sequence (P27695 whole entry, looked up): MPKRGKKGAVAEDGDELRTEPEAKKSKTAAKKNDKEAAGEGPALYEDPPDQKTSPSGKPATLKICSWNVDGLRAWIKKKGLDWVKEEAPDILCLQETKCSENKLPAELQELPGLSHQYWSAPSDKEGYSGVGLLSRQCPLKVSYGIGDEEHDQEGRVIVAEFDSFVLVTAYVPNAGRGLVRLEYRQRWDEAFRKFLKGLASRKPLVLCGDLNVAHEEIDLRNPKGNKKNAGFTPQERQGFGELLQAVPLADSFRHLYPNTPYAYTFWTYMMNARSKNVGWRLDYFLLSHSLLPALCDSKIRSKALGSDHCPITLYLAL
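Measures dequenching upon AP-site incision of a 5'-TAMRA/3'-BHQ-2 THF-containing duplex, 50 nM; human APE1 0.75 nM after 15 min room-temperature exposure to compound; kinetic three-point read at one-minute spacing.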
JMJD2E inh: JMJD2E (human) inhibition | B2RXH2 | JMJD2E catalytic domain, FDH-coupled NADH fluorescence (FDH is formaldehyde dehydrogenase) | Potency, µM (top dose mostly 57.1 µM), most hits filed as inhibitors | 230,000 tested, 1.6% active; active = well fitted inhibition curve with a large enough effect, not every such curve was filed as active; inconclusive = small, poorly fitted or top-dose-only effect, or another doubt; inactive = no such curve, though single readings can be large or run the other way; note: nearly all actives have a fitted effect of over 50% in size
BLM helicase inh: blocks DNA unwinding by human BLM helicase. 350,000 tested, 0.2% active. Potency, µM (titrated, usually from 56.1 µM), usual class: inhibitors. recombinant BLM DNA unwinding, fluorescence dequenching. P54132; note: nearly all actives have a fitted effect of over 35% in size
RECQ1 inh-1: RECQ1 (human) helicase inhibition. Potency, µM (top dose mostly 57.3 µM), most hits filed as inhibitors. P46063. RECQ1 DNA unwinding, red fluorescence kinetic read. 240,000 tested, 0.54% active; note: nearly all actives have a fitted effect of over 30% in size
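50 nM RECQ1T1 preincubated 15 min with compound in Tris pH 8.0 buffer with MgCl2, DTT, Tween-20 and 2.5 ug/ml poly(dI-dC); started with 200 nM TAMRA/BHQ-2 forked duplex and 2 mM ATP. Unwinding read as fluorescence (525/598 nm), two reads 2 h apart.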
PKM2 act: increases activity of human pyruvate kinase M2 | P14618 | purified PKM2, Kinase-Glo ATP luminescence, activation; response scale: 0% is enzyme alone, no compound | Potency, µM (titrated, usually from 57.5 µM), hits mostly activators | 260,000 tested, 0.34% active; note: nearly all actives have a fitted effect of over 55% in size
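hPK-M2, >95% pure; 0.1 mM ADP / 0.5 mM PEP final; imidazole pH7.2 buffer w/ 7 mM MgCl2, 50 mM KCl; 1 h RT; Kinase-Glo lum. Intermediate enzyme activity for dual inhibitor/activator qHTS.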
RECQ1 inh conf: confirmation of human RECQ1 helicase inhibitors; RECQ1 helicase DNA unwinding, fluorescence; Potency, µM (highest dose often 229 µM), usual class: inhibitors; 610 tested, 28% active; shares compounds with RECQ1 inh-1; note: nearly all actives have a fitted effect of over 45% in size
RECQ1 ADP FP: ADP displacement flagged in RECQ1 inhibitor counter-screen; ADP fluorescence polarization displacement counterscreen; Potency, µM (highest dose often 228 µM), hits mostly inhibitors; shares compounds with RECQ1 inh-1; 530 tested, 27% active; note: nearly all actives have a fitted effect of over 45% in size
RECQ1 inh-2: blocks human RECQ1 DNA unwinding | 1,100 tested, 15% active | recombinant RECQ1 DNA unwinding, red fluorescence | shares compounds with RECQ1 inh-1 | Potency, µM (top dose mostly 119 µM), usual class: inhibitors; note: nearly all actives have a fitted effect of over 50% in size
Each line names hits and unclear results; the compound was inactive in the other large screens (follow-up assays come after a bar, where shown). Unless noted, calls come from the whole dose curve; as a rule, active = well fitted curve in the direction sought with a large enough effect; inconclusive = small, poorly fitted or top-dose-only effect, or another doubt; inactive = no such curve, though single readings can be large; an effect the other way counts as inactive or inconclusive.

Cc1ccc2ncc(C(=O)NC(C)c3ccccc3)c(=O)n2c1 (stereo not drawn)	none (no result: APE1 inh, JMJD2E inh, RECQ1 inh-1, PKM2 act)
Cc1ccc(N2CC(NC(=O)C3CC3)CC2=O)cc1C (stereo not drawn)	none (no result: APE1 inh, JMJD2E inh, RECQ1 inh-1, PKM2 act)
CC(C)n1c(SCC(=O)Nc2ccc3c(c2)OCO3)nc2c1c(=O)n(C)c(=O)n2C	APE1 inh inconclusive
CN1CCN(S(=O)(=O)c2ccc(NC(=S)NC(=O)C3CCCCC3)cc2)CC1	RECQ1 inh-1 inconclusive | RECQ1 inh-2 inactive
NC(=O)c1ccc2nc(-c3ccc(Oc4ccc(Cl)cc4)cc3)[nH]c2c1	APE1 inh inconclusive (no result: JMJD2E inh, PKM2 act)
CC(C)(C)c1ccc(-c2nnc(SCCC#N)n2C2CCCC2)cc1	RECQ1 inh-1 14µM | RECQ1 inh conf inactive | RECQ1 ADP FP inactive | RECQ1 inh-2 inactive
O=C(Nc1ccccn1)C(=O)Nc1ccccn1	none
CCC(NC(=O)Nc1ccc(O)cc1)(C(F)(F)F)C(F)(F)F	APE1 inh inconclusive, RECQ1 inh-1 inconclusive | RECQ1 inh-2 inactive
COC(=O)c1c(NC(=O)Cc2cccs2)sc2c1CCCC2	APE1 inh inconclusive, JMJD2E inh inconclusive, RECQ1 inh-1 28µM | RECQ1 inh-2 inconclusive
COc1cccc(N2C(=O)CC(Nc3ccc(N4CCOCC4)cc3)C2=O)c1 (stereo not drawn)	none
CCCN(CCC)C(=O)CC(c1ccc(F)cc1)c1ccco1 (stereo not drawn)	none
COc1ccc(OC)c(NC2c3ncccc3C(=O)N2Cc2ccco2)c1 (stereo not drawn)	none
Cc1[nH]n(-c2ccccc2)c(=O)c1Sc1ccc(Cl)cc1	none
CCOc1ccccc1/C=C(\NC(=O)c1ccccc1)C(=O)NCCC(=O)O	none | RECQ1 inh conf inactive | RECQ1 ADP FP inactive
O=C(O)c1ccc(C2Nc3ccccc3-c3nnc(SCc4ccc(Cl)cc4)nc3O2)cc1 (stereo not drawn)	none (no result: APE1 inh, JMJD2E inh, RECQ1 inh-1, PKM2 act)
CC1C=CCCOC1c1ccccc1 (stereo not drawn)	none (no result: JMJD2E inh, PKM2 act)
COc1ccc(C(=O)Nc2nc(-c3ccc([N+](=O)[O-])cc3)c(-c3ccc(OC)cc3)s2)cc1	RECQ1 inh-1 inconclusive | RECQ1 inh-2 inactive
Cc1oc(-c2ccc(C(=O)NCc3ccc(F)cc3)cc2)nc1CS(=O)c1ccccc1 (stereo not drawn)	none (no result: APE1 inh, JMJD2E inh, RECQ1 inh-1, PKM2 act)
Cc1nc(CC(=O)N/N=C/c2ccc(OCC(=O)O)cc2)cs1	none
CCCCCCCCCCCCCC[C@@H](O)[C@@H](O)[C@H](CO)NC(C)=O	none (no result: JMJD2E inh, PKM2 act)
COc1ccc(C(=O)Nc2nc3c(s2)CCc2cc(OC)ccc2-3)cc1	none (no result: APE1 inh, JMJD2E inh, RECQ1 inh-1, PKM2 act)
CCc1nc(Nc2ccc(N3CCN(C(C)=O)CC3)cc2)c2oc3ccccc3c2n1	APE1 inh inconclusive, JMJD2E inh inconclusive, RECQ1 inh-1 inconclusive | RECQ1 inh-2 inactive
COc1ccccc1CCNC(=O)CSc1ccc(-c2ccco2)nn1	APE1 inh inconclusive, JMJD2E inh inconclusive, RECQ1 inh-1 inconclusive | RECQ1 inh-2 inactive
O=C(CSc1nc2ccccc2c(=O)[nH]1)c1ccc(O)c(O)c1	APE1 inh inconclusive, JMJD2E inh 25µM, RECQ1 inh-1 8.9µM | RECQ1 inh conf inconclusive | RECQ1 ADP FP inconclusive | RECQ1 inh-2 16µM
COc1ccccc1-c1ccc(/C=C2/C=C(CC(C)C)OC2=O)o1	JMJD2E inh inconclusive, RECQ1 inh-1 inconclusive, PKM2 act inconclusive
CCOC(=O)CN1C(=O)S/C(=C/C=C/c2ccc(N(C)C)cc2)C1=O	BLM helicase inh inconclusive, RECQ1 inh-1 25µM | RECQ1 inh-2 32µM
CCC1CC=CC2C1C(=O)N(Cc1ccccc1)C2c1cccc([N+](=O)[O-])c1 (stereo not drawn)	none (no result: JMJD2E inh, PKM2 act)
COc1cc(C(=O)NC(=S)Nc2ccc(N3CCCC3)cc2)cc(OC)c1OC	JMJD2E inh inconclusive, RECQ1 inh-1 inconclusive | RECQ1 inh-2 inactive
CCN1CCN(C(=O)c2sc3ncnc(N4CCc5ccccc5C4)c3c2C)CC1	RECQ1 inh-1 28µM | RECQ1 inh-2 inactive
COc1ccc(NC(=O)N2CCc3nc(COc4ccccc4)c4c(c3C2)CO[C@@H](C)C4)cc1	none

Assay outcomes (PubChem BioAssay)
